# Measurements published in the supplement of paper PMC10037445.
# Where “and” joins values, the source holds several entries; their conditions need not be identical. Equal values may be shown once. Over roughly 2,900 compounds, “NF-kB SEAP reporter activity, fold change vs agonist alone” has its median near 0.99; the highest 2% begin near 2.6. The list comes from a sample in which the highest values are over-represented; it also holds similar structures and randomly drawn compounds.
# Key:
# [1] = system: RAW-Dual; assay: NF-kB SEAP reporter activity, fold change vs agonist alone; higher = enhanced NF-kB activity
# How it was run: (§1)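 RAW-Dual macrophages were seeded in DMEM at 50,000 cells/well in 384-well plates, given 50 nL of library stock by pin tool, and given a PRR agonist 1 h later. Plates were held at 37 °C, 5% CO2 for 20 hours, after which supernatant was read for IRF by QuantiLuc luminescence and for NF-κB by QuantiBlue absorbance at 620 nm. Reporter activity is expressed as fold change over wells that received agonist alone. A well was called cytotoxic when IncuCyte confluency fell below 70% of agonist controls in both mask sets.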
# [2] = system: RAW-Dual; assay: NF-kB SEAP reporter activity, fold change vs agonist alone; cytotoxicity flag (confluency mask): not cytotoxic; higher = enhanced NF-kB activity
# How it was run: as §1
# [3] = system: RAW-Dual; assay: NF-kB SEAP reporter activity, fold change vs agonist alone; cytotoxicity flag (confluency mask): cytotoxic (confluency <70% of control); higher = enhanced NF-kB activity
# How it was run: as §1
# [4] = library stock concentration (final ~1000-fold dilution): 10 mM, cytotoxicity flag (confluency mask): not cytotoxic, agonist: Imiquimod (TLR7) […]
# [5] = library stock concentration (final ~1000-fold dilution): 10 mM, cytotoxicity flag (confluency mask): not cytotoxic, agonist: MPLA (TLR4) […]
# [6] = agonist: ODN 1826 (TLR9) 0.5 ug/mL
# [7] = agonist: Pam2CSK4 (TLR2/6) 0.1 ug/mL
# [8] = agonist: Pam3CSK4 (TLR2/1) 0.1 ug/mL
# [9] = library stock concentration (final ~1000-fold dilution): 10 mM, cytotoxicity flag (confluency mask): cytotoxic (confluency <70% of control), agonist: Imiquimod (TLR7) […]
# [10] = library stock concentration (final ~1000-fold dilution): 10 mM, cytotoxicity flag (confluency mask): cytotoxic (confluency <70% of control), agonist: MPLA (TLR4) […]
smiles,measurement,setting,value
Cl.N=c1ccn2c(n1)OC1C(O)C(CO)OC12 (centres undefined),NF-kB SEAP reporter activity,[1]; [4],1.8
same,NF-kB SEAP reporter activity,[1]; [5],1.42
Cl.N=c1ccn2c(n1)OC1C(O)C(CO)OC12 (centres undefined) (library stock concentration (final ~1000-fold dilution): 10 mM),NF-kB SEAP reporter activity,[2]; agonist: LPS (TLR4) 0.1 ug/mL,1.33
same,NF-kB SEAP reporter activity,[2]; [6],1.89
same,NF-kB SEAP reporter activity,[2]; [7],1.4
same,NF-kB SEAP reporter activity,[2]; [8],1.83
Brc1ccc(CCCCn2ccnc2)cc1 (library stock concentration (final ~1000-fold dilution): 10 mM),NF-kB SEAP reporter activity,[2]; agonist: LPS (TLR4) 0.1 ug/mL,0.672 and 0.736
same,NF-kB SEAP reporter activity,[2]; [6],0.566 and 0.595
same,NF-kB SEAP reporter activity,[2]; [7],0.493 and 0.552
same,NF-kB SEAP reporter activity,[2]; [8],0.585 and 0.645
CN(C)C(=O)CCSC(SCCC(=O)O)c1cccc(C=Cc2ccc3ccc(Cl)cc3n2)c1 (centres undefined) (library stock concentration (final ~1000-fold dilution): 10 mM),NF-kB SEAP reporter activity,[2]; agonist: LPS (TLR4) 0.1 ug/mL,1.5
same,NF-kB SEAP reporter activity,[2]; [6],1.12
same,NF-kB SEAP reporter activity,[2]; [7],0.936
same,NF-kB SEAP reporter activity,[2]; [8],0.945
CN(C)C(=O)CCSC(SCCC(=O)O)c1cccc(C=Cc2ccc3ccc(Cl)cc3n2)c1 (centres undefined),NF-kB SEAP reporter activity,[1]; [4],0.973
same,NF-kB SEAP reporter activity,[1]; [5],1.05
Cc1cc(N2CCOCC2)cc2[nH]c(-c3c(NCC(O)c4cccc(Cl)c4)cc[nH]c3=O)nc12 (centres undefined) (library stock concentration (final ~1000-fold dilution): 10 mM),NF-kB SEAP reporter activity,[2]; agonist: LPS (TLR4) 0.1 ug/mL,0.682
same,NF-kB SEAP reporter activity,[2]; [6],3.16
same,NF-kB SEAP reporter activity,[2]; [7],0.436
same,NF-kB SEAP reporter activity,[2]; [8],0.595
CNC(=O)c1ccccc1Nc1nc(Nc2ccc(N3CCOCC3)cc2OC)ncc1Cl,NF-kB SEAP reporter activity,[1]; [4],0.466
same,NF-kB SEAP reporter activity,[1]; [5],0.594
CNC(=O)c1ccccc1Nc1nc(Nc2ccc(N3CCOCC3)cc2OC)ncc1Cl (library stock concentration (final ~1000-fold dilution): 10 mM),NF-kB SEAP reporter activity,[2]; agonist: LPS (TLR4) 0.1 ug/mL,0.332
same,NF-kB SEAP reporter activity,[2]; [6],0.296
same,NF-kB SEAP reporter activity,[2]; [7],0.134
same,NF-kB SEAP reporter activity,[2]; [8],0.246
Cc1cc(N2CCOCC2)ccc1Nc1nc(NC2CCCCC2)c2nc[nH]c2n1 (library stock concentration (final ~1000-fold dilution): 10 mM),NF-kB SEAP reporter activity,[2]; agonist: LPS (TLR4) 0.1 ug/mL,1.44
same,NF-kB SEAP reporter activity,[2]; [6],0.814
same,NF-kB SEAP reporter activity,[2]; [7],1
same,NF-kB SEAP reporter activity,[2]; [8],0.926
Cc1cc(N2CCOCC2)ccc1Nc1nc(NC2CCCCC2)c2nc[nH]c2n1,NF-kB SEAP reporter activity,[1]; [4],0.925
same,NF-kB SEAP reporter activity,[1]; [5],1.04
Cc1cc(N2CCOCC2)cc2[nH]c(-c3c(NCC(O)c4cccc(Cl)c4)cc[nH]c3=O)nc12 (centres undefined),NF-kB SEAP reporter activity,[1]; [4],2.06
same,NF-kB SEAP reporter activity,[1]; [5],0.802
Cl.NC12CC3CC(CC(C3)C1)C2 (library stock concentration (final ~1000-fold dilution): 10 mM),NF-kB SEAP reporter activity,[2]; agonist: LPS (TLR4) 0.1 ug/mL,1.03
same,NF-kB SEAP reporter activity,[2]; [6],0.798
same,NF-kB SEAP reporter activity,[2]; [7],0.873
same,NF-kB SEAP reporter activity,[2]; [8],1.02
Cl.NC12CC3CC(CC(C3)C1)C2,NF-kB SEAP reporter activity,[1]; [4],0.884
same,NF-kB SEAP reporter activity,[1]; [5],1.08
Nc1ccccc1NC(=O)c1ccc(CNC(=O)OCc2cccnc2)cc1 (library stock concentration (final ~1000-fold dilution): 10 mM),NF-kB SEAP reporter activity,[2]; agonist: LPS (TLR4) 0.1 ug/mL,1.22
same,NF-kB SEAP reporter activity,[2]; [6],1.02
same,NF-kB SEAP reporter activity,[2]; [7],1.07
same,NF-kB SEAP reporter activity,[2]; [8],1.14
Nc1ccccc1NC(=O)c1ccc(CNc2nccc(-c3cccnc3)n2)cc1,NF-kB SEAP reporter activity,[1]; [9],2.7
same,NF-kB SEAP reporter activity,[1]; [10],2.58
Nc1ccccc1NC(=O)c1ccc(CNc2nccc(-c3cccnc3)n2)cc1 (library stock concentration (final ~1000-fold dilution): 10 mM),NF-kB SEAP reporter activity,[3]; agonist: LPS (TLR4) 0.1 ug/mL,5.7
same,NF-kB SEAP reporter activity,[3]; [6],3.2
same,NF-kB SEAP reporter activity,[3]; [7],0.984
same,NF-kB SEAP reporter activity,[3]; [8],1.9
Cc1ccc(NC(=O)c2ccc(CN3CCN(C)CC3)cc2)cc1Nc1nccc(-c2cccnc2)n1,NF-kB SEAP reporter activity,[1]; [4],1.31
same,NF-kB SEAP reporter activity,[1]; [5],1.69
Cc1ccc(NC(=O)c2ccc(CN3CCN(C)CC3)cc2)cc1Nc1nccc(-c2cccnc2)n1 (library stock concentration (final ~1000-fold dilution): 10 mM),NF-kB SEAP reporter activity,[2]; agonist: LPS (TLR4) 0.1 ug/mL,1.23
same,NF-kB SEAP reporter activity,[2]; [6],0.212
same,NF-kB SEAP reporter activity,[2]; [7],1.55
same,NF-kB SEAP reporter activity,[2]; [8],1.42
Nc1ccccc1NC(=O)c1ccc(CNC(=O)OCc2cccnc2)cc1,NF-kB SEAP reporter activity,[1]; [4],0.921
same,NF-kB SEAP reporter activity,[1]; [5],1.06
O=P(O)(O)Oc1cccc2ccccc12,NF-kB SEAP reporter activity,[1]; [5],1.08
O=P(O)(O)Oc1cccc2ccccc12 (library stock concentration (final ~1000-fold dilution): 10 mM),NF-kB SEAP reporter activity,[2]; agonist: LPS (TLR4) 0.1 ug/mL,1.05
same,NF-kB SEAP reporter activity,[2]; [6],0.917
same,NF-kB SEAP reporter activity,[2]; [7],1.16
same,NF-kB SEAP reporter activity,[2]; [8],0.879
O=C(/C=C/c1cncc(F)c1)c1c(-c2ccccc2)c2cc(Cl)ccc2[nH]c1=O (library stock concentration (final ~1000-fold dilution): 10 mM),NF-kB SEAP reporter activity,[3]; agonist: LPS (TLR4) 0.1 ug/mL,0.257
same,NF-kB SEAP reporter activity,[3]; [6],0.212
same,NF-kB SEAP reporter activity,[3]; [7],0.0981
same,NF-kB SEAP reporter activity,[3]; [8],0.253
O=C(/C=C/c1cncc(F)c1)c1c(-c2ccccc2)c2cc(Cl)ccc2[nH]c1=O,NF-kB SEAP reporter activity,[1]; [9],0.157
same,NF-kB SEAP reporter activity,[1]; [10],0.259
COC1/C=C/OC2(C)Oc3c(C)c(O)c4c(O)c(c(/C=N/N5CCN(C6CCCC6)CC5)c(O)c4c3C2=O)NC(=O)/C(C)=C/C=C/C(C)C(O)C(C)C(O)C(C)C(OC(C)=O)C1C (centres undefined),NF-kB SEAP reporter activity,[1]; [4],1.11
same,NF-kB SEAP reporter activity,[1]; [5],0.969
COC1/C=C/OC2(C)Oc3c(C)c(O)c4c(O)c(c(/C=N/N5CCN(C6CCCC6)CC5)c(O)c4c3C2=O)NC(=O)/C(C)=C/C=C/C(C)C(O)C(C)C(O)C(C)C(OC(C)=O)C1C (centres undefined) (library stock concentration (final ~1000-fold dilution): 10 mM),NF-kB SEAP reporter activity,[2]; agonist: LPS (TLR4) 0.1 ug/mL,1.56
same,NF-kB SEAP reporter activity,[2]; [6],0.892
same,NF-kB SEAP reporter activity,[2]; [7],0.643
same,NF-kB SEAP reporter activity,[2]; [8],0.742
O=C(O)CC[C@@H](O)C(=O)O (library stock concentration (final ~1000-fold dilution): 10 mM water),NF-kB SEAP reporter activity,[2]; agonist: LPS (TLR4) 0.1 ug/mL,1.44
same,NF-kB SEAP reporter activity,[2]; [6],1.16
same,NF-kB SEAP reporter activity,[2]; [7],1.17
same,NF-kB SEAP reporter activity,[2]; [8],1.12
O=C(O)CC[C@@H](O)C(=O)O,NF-kB SEAP reporter activity,"[1]; library stock concentration (final ~1000-fold dilution): 10 mM water, cytotoxicity flag (confluency mask): not cytotoxic, agonist: Imiquimod (TLR7) […]",0.93
same,NF-kB SEAP reporter activity,"[1]; library stock concentration (final ~1000-fold dilution): 10 mM water, cytotoxicity flag (confluency mask): not cytotoxic, agonist: MPLA (TLR4) […]",1.07
CC1(C)OCC(COC(=O)CCc2ccc(OCC(O)CNCCNC(=O)N3CCOCC3)cc2)O1.Cl (centres undefined),NF-kB SEAP reporter activity,[1]; [4],0.97
same,NF-kB SEAP reporter activity,[1]; [5],1.01
CC1(C)OCC(COC(=O)CCc2ccc(OCC(O)CNCCNC(=O)N3CCOCC3)cc2)O1.Cl (centres undefined) (library stock concentration (final ~1000-fold dilution): 10 mM),NF-kB SEAP reporter activity,[2]; agonist: LPS (TLR4) 0.1 ug/mL,0.799
same,NF-kB SEAP reporter activity,[2]; [6],0.908
same,NF-kB SEAP reporter activity,[2]; [7],1.04
same,NF-kB SEAP reporter activity,[2]; [8],0.926
CC(C)(C)OC(=O)Nc1ccc(-c2cc(C(=O)NCCCCCCC(=O)NO)no2)cc1,NF-kB SEAP reporter activity,[1]; [9],0.912
same,NF-kB SEAP reporter activity,[1]; [10],1.81
CC(C)(C)OC(=O)Nc1ccc(-c2cc(C(=O)NCCCCCCC(=O)NO)no2)cc1 (library stock concentration (final ~1000-fold dilution): 10 mM),NF-kB SEAP reporter activity,[3]; agonist: LPS (TLR4) 0.1 ug/mL,6.9
same,NF-kB SEAP reporter activity,[3]; [6],1.11
same,NF-kB SEAP reporter activity,[3]; [7],1.33
same,NF-kB SEAP reporter activity,[3]; [8],1.21
CC(C)C1C(=O)NC(CCCNC(=N)N)C(=O)NCC(=O)NC(CC(=O)O)C(=O)NC(Cc2ccccc2)C(=O)N1C.O=C(O)C(F)(F)F (centres undefined),NF-kB SEAP reporter activity,[1]; [4],0.977
same,NF-kB SEAP reporter activity,[1]; [5],1.11
CC(C)C1C(=O)NC(CCCNC(=N)N)C(=O)NCC(=O)NC(CC(=O)O)C(=O)NC(Cc2ccccc2)C(=O)N1C.O=C(O)C(F)(F)F (centres undefined) (library stock concentration (final ~1000-fold dilution): 10 mM),NF-kB SEAP reporter activity,[2]; agonist: LPS (TLR4) 0.1 ug/mL,0.99
same,NF-kB SEAP reporter activity,[2]; [6],1.01
same,NF-kB SEAP reporter activity,[2]; [7],0.985
same,NF-kB SEAP reporter activity,[2]; [8],0.921
